Measured values taken from the OligoGym collection.

Target: ATP10B
Assay: pooled miR-30 sensor sort-seq; sequence = guide strand
Conditions: shRNA
Note: reference of the scale not given here.

| Sequence | sensor-assay potency score (higher = more potent) |
| --- | --- |
| TTGAAGAATATCATCTGCCAGT | -0.482 |
| TTGGTGTAGACAACAATCTCGC | -0.19 |
| TTCTTGGTGAGAATACTCGCTG | -0.605 |
| TTTGTCTCTCCATCCAAGCTGG | -0.607 |
| TTGATGGTGACCCTCTGCCTGG | -1.45 |
| TCGCTTAGCATTTTCTTGGTGA | 0.0526 |
| TTTATCTGGAGTTACATCTTTT | -0.334 |
| TAACATGGTGATTTCTCTGTGG | 0.162 |
| TAAGGTGAGTTGATTCTCCAGA | 0.552 |
| TTTGAGATTAGAGACTTCCCAC | 0.383 |
| TTGACTATCATACTCTTCTGGA | 0.0435 |

Target: ATP13A3
Assay: as above
Conditions: shRNA

| Sequence | sensor-assay potency score (higher = more potent) |
| --- | --- |
| TAGATTTTGGACTTGAAACTGG | -0.128 |
| TTCATCAGTAGTCCTCAGCAGC | -0.704 |
| TTCTTCAGTTGCTTCTTCCAGA | -0.0869 |
| TAGACATAGATTTTGGACTTGA | -0.0415 |
| TTGACATGATCCATTCTCCTTA | -0.0274 |
| TTCGGTTTCATTGTCTACGTGT | 0.717 |
| TTGACGTACAAGAAACACCTTC | 0.452 |
| TTAATTGCAGCTCTGACACAGG | 0.0379 |
| TATAACACTGAACAGCTGGAAA | -0.978 |
| TAAAGCTTTAGCTTCTGTGGTT | -0.122 |

Target: ATP2B3
Assay: as above
Conditions: shRNA

| Sequence | sensor-assay potency score (higher = more potent) |
| --- | --- |
| TTGATCAGAAACTCGGGCGTGG | 0.126 |
| TTGACCAGAAAGATATTCTTGC | 0.31 |
| TTTATGAACTGAACACAGTTGA | 0.503 |
| AAAACAACTACAACCTTGCTAC | -0.0751 |
| TTAAACAAGGACATCAGGGAAC | -0.472 |
| AAAAAAAACAACTACAACCTTG | -0.501 |
| TTCCTCACCATGTCGTCCCGGT | -0.00689 |
| TTCTTTTGAACTCTTGGCCCTG | -0.519 |
| TTTCTTGACAGAGTAAGCTAAG | -0.513 |
| TTGTCGGTGGGAGACGACCGGG | -1.43 |
| TATTGTACATAGACCGGCGTGC | 0.677 |
| TTTTTCAAGAGGATCTCTGAGG | -0.749 |
| TGAAACTGCAGGAACTTGGAGA | 0.195 |
| TTTTCTTGACAGAGTAAGCTAA | -0.151 |
| TTTTTTTGCATGAAGATGCTGA | 0.145 |
| TTGGCTTCTTTTGAACTCTTGG | 0.325 |
| TTGTAAAGCTTGTCTTCCGGGA | -0.394 |
| TTGACTGCTTCTGCTCAGGGGT | -0.897 |
| TTTGTAAAGCTTGTCTTCCGGG | -0.371 |
